# Source: PubChem (National Center for Advancing Translational Sciences (NCATS))
# Cycloheximide cs: counter-screen hit for Shiga toxin inhibitors, cycloheximide; cell reporter, cycloheximide protein synthesis inhibition counterscreen; max response, %; 12% of 300,000 active; AID 2314; in the data active = max response mostly above about 13%, no sharp cut-off; inactive = mostly below about 14%; note: read at 38.3 µM for the half of the compounds with a filed dose; 0% is about no effect
# Pf growth 48h: inhibits P. falciparum growth in the first generation, 48 h; P. falciparum luciferase growth in erythrocytes, 48 h; Potency, µM (highest dose often 28.7 µM), without a hit: at the top dose activity change, negative = inhibition, actives largely listed as inhibitors; 5.9% of 310,000 active; note: potency is the fitted concentration of half-maximal effect; % is set by controls: 0 for no effect and ±100 for the full control effect
#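 Growth was read as firefly luciferase luminescence after a 48 h, 37 C, 5% CO2 exposure of compounds to reporter-bearing P. falciparum cultures (0.1% parasitemia, 2% hematocrit final) in Albumax-supplemented RPMI 1640.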
# Pf growth 96h: inhibits malaria parasite growth, 96 h | P. falciparum luciferase reporter growth, 96 h | Potency, µM (highest dose often 28.7 µM), for the others: top-dose activity change, negative = inhibition, most hits filed as inhibitors | 6.9% of 320,000 active | AID 504834; note: potency is the fitted concentration of half-maximal effect; % is set by controls: 0 for no effect and ±100 for the full control effect
#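 Two parasite generations (96 h, 37 C, 5% CO2) of compound exposure in infected erythrocytes (0.05% parasitemia, 2% hematocrit). Luciferase-reporter P. falciparum; decreased luminescence indicates inhibited growth, aimed at apicoplast-acting delayed death.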
# Shiga toxin inh: inhibitors of Shiga toxin in Vero cells; Vero cells, Shiga toxin protein synthesis inhibition reporter; inhibition, % at 38.7 µM; 9.2% of 290,000 active; AID 2315; in the data active = inhibition mostly above about 28%, no sharp cut-off; inactive = mostly below about 43%; note: 0% is about no effect
# * marks the source's active call; other numbers are inactive results; ? = inconclusive; · = no result given. Sampled rows, rich in hits. Any-hit rate of the full collection: about 21%. Unless noted, calls come from the whole dose curve; as a rule, active = well fitted inhibition curve with a large enough effect; inconclusive = small, poorly fitted or top-dose-only effect, or another doubt; inactive = no such curve, though single readings can be large or run the other way.
SMILES,Cycloheximide cs,Pf growth 48h,Pf growth 96h,Shiga toxin inh
CC(C)c1nnc(NC(=O)C2CCN(C(=O)Nc3ccc(Cl)cc3)CC2)s1,9,?,-1%,26
COc1cc2c(c(OC)c1OC)-c1ccc(O)cc1[C@@H](NC(C)=O)CC2,·,?,67%,·
CC(C)N(C(=O)COC(=O)[C@@H]1CC(O)CN1S(=O)(=O)c1ccc(C(C)(C)C)cc1)C(C)C (stereo partly specified),-1,4.1µM*,6.6µM*,41
COc1ccc(-c2nnc(-c3cc4ccccc4oc3=O)o2)cc1,10,13%,12µM*,15
CCSc1nnc(NC(=O)CSc2nnc(C)c(=O)n2N)s1,2,-10%,15%,-2
O=C(Nc1ccccc1)c1ccc(CSc2ncccn2)cc1,97*,263%,201%,107*
CCc1noc(C)c1C(=O)Nc1nc(-c2ccc(OC)cc2)cs1,·,16%,?,·
Cc1nn(C)cc1C(=O)Nc1cc(Oc2ccc(Cl)cc2)cc([N+](=O)[O-])c1,-3,?,·,-15
COc1cc(CC(=O)NCCc2ccc(S(N)(=O)=O)cc2)cc(OC)c1OC,-1,0%,·,-23
C=Cn1cc[n+](CC(=O)c2cccs2)c1,-2,?,6.6µM*,-6
COc1ccc(/C=C2\SC(=O)N(CC(=O)NNC(=O)c3ccccc3O)C2=O)cc1,1,30%,3.3µM*,4
COCCNC(=O)CSc1nc(N)c(NC(=O)c2ccccc2F)c(=O)[nH]1,-2,11%,34%,-14
CC(=O)c1oc2ccccc2c1N,0,19%,85%,-2
COc1cc(OC)c2c(-c3ccccc3)cc(=O)oc2c1C(CC(=O)N1CCOCC1)c1ccc(N(C)C)cc1 (stereo unspecified),14,7.4µM*,?,-12
COC(=O)[C@@]1(Cc2ccc(OC)cc2)[C@H]2c3cc(C(=O)N4CCCC4)n(Cc4ccc(OC)c(OC)c4)c3C[C@H]2CN1C(=O)c1ccccc1,-2,?,1.5µM*,-14
Cc1cc2oc(=O)cc(CNc3ccccc3F)c2cc1O,-1,?,?,2
O=C(Nc1cccc(NC(=O)c2cccc(Cl)c2)c1)c1cccnc1,-2,?,?,32
COc1cccc(C(=O)NC(=S)Nc2cccnc2)c1,26*,98%,-26%,43*
COc1cc(/C=C(\C#N)c2nn(CCO)c(N)c2C#N)cc(OC)c1OC,-3,7.4µM*,-15%,-4
COc1cc(/C=N/NC(=O)c2ccccc2O)ccc1OC(=O)CC1SC(=O)NC1=O (stereo unspecified),30*,19%,-12%,58*
c1nc(NCCN2CCOCC2)c2sc3nc(N4CCOCC4)c4c(c3c2n1)CCC4,-4,7.4µM*,·,-4
COc1ccc(-c2cc(C(F)(F)F)nc(N3CCN(C)CC3)n2)cc1OC,-3,?,5.2µM*,12
CC(=O)N1CCN(c2ccc(NC(=O)c3ccc4c(c3)OCO4)cc2)CC1,2,2%,-25%,26
CC(NC(=O)CNC(=O)C1O[C@@H]2OC(C)(C)O[C@@H]2[C@H]2OC(C)(C)O[C@@H]12)C(=O)O (stereo partly specified),-1,12%,39%,-3
Cc1cc2c3c(c1)C(C)CC(C)(C)N3C(=O)C2=C(C#N)C#N (stereo unspecified),-3,?,?,7
SMILES,Cycloheximide cs,Pf growth 48h,Pf growth 96h,Shiga toxin inh
CC(=O)Nc1ccc(Nc2nc(C(F)(F)F)nc3c2nnn3Cc2ccccc2Cl)cc1,2,0%,?,-9
COc1ccc(NS(=O)(=O)c2ccc3c(c2)NC(=O)C(C)S3)cc1 (stereo unspecified),27,?,?,-6
CCc1ccc(N(C(=O)c2csnn2)C(C(=O)NC(C)(C)C)c2ccccn2)cc1 (stereo unspecified),29*,25%,?,76*
CCOC(=O)Cc1c(C)[nH]c(=S)[nH]c1=O,1,1.3µM*,-29%,3
O=C(CCN1C(=O)c2ccccc2C1=O)Nc1ccc(-c2cn3ccsc3n2)cc1,33*,6%,?,52*
O=C(O)c1ccc(Cn2cnc3sc4c(c3c2=O)CCCC4)cc1,12,8%,2%,14
CC(C)(Oc1ccc(Cl)cc1)C(=O)NC1CCCCC1,·,12µM*,-2%,·
CCOC(CCn1c(SCc2cccc([N+](=O)[O-])c2)nc2ccccc2c1=O)OCC,-2,?,-2%,-5
COc1ccc(C(=O)OC(C)C(=O)NC2CCCc3ccccc32)cc1OC (stereo unspecified),·,?,-31%,·
O=C(NCc1ccc2c(c1)OCO2)C1CCN(c2ccc(S(=O)(=O)N3CCCC3)cc2)CC1,-1,10µM*,68%,-10
COc1ccccc1N1CCN(/N=C/c2ccc(O)c(O)c2)CC1,38*,19%,1%,55*
Cc1c(Cl)sn(-c2ccc(Cl)cc2)c1=O,35*,?,?,92*
